Source: the supplement of paper PMC13380429

Test system: Vero E6 infected with SARS-CoV-2
Assay: inhibition of SARS-CoV-2 cytopathic effect; higher = more antiviral protection, active = above 15
Settings: 48 h

Measured: inhibition of SARS-CoV-2 cytopathic effect

C[C@H](Nc1ncnc2nc[nH]c12)c1cc2cccc(Cl)c2c(=O)n1-c1ccccc1 [duvelisib]
inactive: 1 nM -1.06% | 8.33 nM -0.83% | 100 nM -1.82% | 833.33 nM 0.25% | 10000 nM -3.79%

CC(C)CC(N)=O [isovaleramide]
inactive: 1 nM 1.36% | 8.33 nM -1.79% | 100 nM 1.18% | 833.33 nM 0.06% | 10000 nM 0.19%

Oc1cc(O)cc(O)c1 [phloroglucin]
inactive: 1 nM 3.42% | 8.33 nM 1.38% | 100 nM 2.28% | 833.33 nM 2.17% | 10000 nM -2.03%

CNCc1ccc(-c2cc(-c3nc(-c4ccc(S(=O)(=O)C(C)C)cc4)cnc3N)on2)cc1
active: 833.33 nM 24.5% | 10000 nM 25.2%
inactive: 1 nM 0.45% | 8.33 nM 3.25% | 100 nM 1.09%

COc1cc(N2CCC(N3CCN(C)CC3)CC2)ccc1Nc1ncnc(Nc2ccccc2S(=O)(=O)C(C)C)n1
inactive: 1 nM 1.25% | 8.33 nM -0.68% | 100 nM 1.16% | 833.33 nM 2.18% | 10000 nM -7.16%

COc1cc(N)cn[n+]1-c1ccccc1 [amezinium]
inactive: 1 nM -1.03% | 8.33 nM -0.58% | 100 nM 0.21% | 833.33 nM 0.15% | 10000 nM -1.56%

CCCCCCCC/C=C/CCCCCCCC(=O)OC[C@H]1O[C@@H](n2ccc(N)nc2=O)C(F)(F)[C@@H]1O [gemcitabine-elaidate]
inactive: 1 nM -0.31% | 8.33 nM -0.77% | 100 nM -1.9% | 833.33 nM 0.35% | 10000 nM 3%

FC(F)(F)c1cc(CO[C@H]2CCCN[C@H]2c2ccccc2)cc(C(F)(F)F)c1
active: 10000 nM 18.1%
inactive: 1 nM 0.32% | 8.33 nM -2.69% | 100 nM -5.07% | 833.33 nM -6.64%

NC(=O)c1nc(F)cnc1O [favipiravir]
inactive: 1 nM -4.88% | 8.33 nM -2.34% | 100 nM -0.79% | 833.33 nM 0.84% | 10000 nM -6.81%

CC(C)[C@@H](CS(=O)(=O)C(C)C)N1C(=O)[C@@](C)(CC(=O)O)C[C@H](c2cccc(Cl)c2)[C@H]1c1ccc(Cl)cc1
inactive: 1 nM 2.3% | 8.33 nM 3.7% | 100 nM 3.54% | 833.33 nM 4.65% | 10000 nM 4.3%

Cc1c(C)c2c(c(C)c1O)CCC(C)(C(=O)O)O2 (stereo not given) [trolox]
inactive: 1 nM 4.59% | 8.33 nM 3.64% | 100 nM 1.16% | 833.33 nM 6.02% | 10000 nM 2.14%

O=[N+]([O-])c1cn2c(n1)OC[C@@H](OCc1ccc(-c3ccc(OC(F)(F)F)cc3)nc1)C2
inactive: 1 nM 1.33% | 8.33 nM -0.87% | 100 nM -0.57% | 833.33 nM 4.38% | 10000 nM 0.34%

O=C1O[C@H]([C@@H](O)CO)C(O)=C1O
inactive: 1 nM -3.29% | 8.33 nM -0.03% | 100 nM -1.22% | 833.33 nM -0.21% | 10000 nM -1.51%

CCOC(=O)c1ccc(-c2ccc(OC(=O)N(C)Cc3cccc(-c4ccncc4)c3)cc2)cc1
inactive: 1 nM 2.8% | 8.33 nM -0.08% | 100 nM 3.06% | 833.33 nM 4.52% | 10000 nM 4.58%

Nc1ccc(S(=O)(=O)c2ccc(N)cc2)cc1 [dapsone]
inactive: 1 nM -2.51% | 8.33 nM 2.16% | 100 nM 0.46% | 833.33 nM 11.1% | 10000 nM 1.03%

CNS(=O)(=O)Nc1nccc(Cc2c(C)c3ccc(Oc4ncccn4)cc3oc2=O)c1F
inactive: 1 nM -0.25% | 8.33 nM -3.18% | 100 nM -10.4% | 833.33 nM -17.5% | 10000 nM -15.7%

CCOC(=O)CCC(=O)O[C@H]1[C@H](O[C@@H]2[C@@H](C)[C@H](O[C@H]3C[C@@](C)(OC)[C@@H](O)[C@H](C)O3)[C@@H](C)C(=O)O[C@H](CC)[C@@](C)(O)[C@H](O)[C@@H](C)C(=O)[C@H](C)C[C@@]2(C)O)O[C@H](C)C[C@@H]1N(C)C [erythromycin-ethylsuccinate]
inactive: 1 nM 0.01% | 8.33 nM 0.11% | 100 nM 0.57% | 833.33 nM 0.29% | 10000 nM -0.24%

OC[C@H]1O[C@H](O[C@H]2[C@H](O)[C@@H](O)[C@H](O)O[C@@H]2CO)[C@H](O)[C@@H](O)[C@@H]1O [D-(+)-maltose]
inactive: 1 nM -1.05% | 8.33 nM -1.49% | 100 nM -0.09% | 833.33 nM -1.17% | 10000 nM -3.27%

CN[C@@H](C)CC1CCCCC1 [propylhexedrine]
inactive: 1 nM -0.64% | 8.33 nM -5.27% | 100 nM -5.29% | 833.33 nM -6.1% | 10000 nM -8.06%

CCc1ccc(/C=C/C(=O)Nc2ccc(C(C)=O)cc2)o1 [heclin]
inactive: 1 nM -2.06% | 8.33 nM -1.28% | 100 nM -7.85% | 833.33 nM -6.86% | 10000 nM -5.66%

CCC1(C2=NCCN2)Cc2ccccc2O1 (stereo not given) [efaroxan]
inactive: 1 nM -0.76% | 8.33 nM -1.17% | 100 nM -0.66% | 833.33 nM -2.93% | 10000 nM -3.79%

C=C1/C(=C\C=C2/CCC[C@]3(C)[C@@H]([C@H](C)CCCC(C)C)CC[C@@H]23)C[C@@H](O)C[C@@H]1O [alfacalcidol]
inactive: 1 nM 2.5% | 8.33 nM -0.82% | 100 nM -1.14% | 833.33 nM 0.53% | 10000 nM -5.24%

Cc1ccc2nc(N)[nH]c(=O)c2c1Sc1ccncc1 [nolatrexed]
inactive: 1 nM 0.89% | 8.33 nM 3.11% | 100 nM 1.17% | 833.33 nM 2.04% | 10000 nM -2.82%

Nc1ncnc2c1C(=O)N(c1ccc([C@H]3CC[C@H](CC(=O)O)CC3)cc1)CCO2
inactive: 1 nM 4.58% | 8.33 nM 2.44% | 100 nM -0.31% | 833.33 nM 5.58% | 10000 nM 4.43%

CCCN(CCC)CCc1ccc(OC)c(OCCc2ccccc2)c1
inactive: 1 nM -1.09% | 8.33 nM -0.82% | 100 nM 0.93% | 833.33 nM 0.13% | 10000 nM -2.05%

Cc1[nH]nc(C(F)(F)F)c1Cc1sc2c(c1C(=O)N1C[C@](C)(O)CO1)c(=O)n(C)c(=O)n2C(C)C
inactive: 1 nM 1.31% | 8.33 nM -1.35% | 100 nM 1.71% | 833.33 nM 0.45% | 10000 nM 2.23%

O=C(CCCCC(=O)Nc1c(I)cc(I)c(C(=O)O)c1I)Nc1c(I)cc(I)c(C(=O)O)c1I [iodipamide]
inactive: 1 nM -2.81% | 8.33 nM -3.21% | 100 nM -1.82% | 833.33 nM -3.34% | 10000 nM 0.05%

NCCCCCNCC12CC3CC(CC(C3)C1)C2
inactive: 1 nM 2.39% | 8.33 nM 1.74% | 100 nM 0.57% | 833.33 nM 2.97% | 10000 nM -1.44%

CCC(O)(CC(N)=O)c1ccccc1 (stereo not given) [3-hydroxy-3-phenylpentanamide]
inactive: 1 nM 1.46% | 8.33 nM 0.49% | 100 nM -0.1% | 833.33 nM -10.4% | 10000 nM 0.22%

CCC/C=C1\OC(=O)C2=C1CCC=C2 [ligustilide]
inactive: 1 nM 8.3% | 8.33 nM 9.89% | 100 nM 8.75% | 833.33 nM 5.16% | 10000 nM 5.79%

COc1cc(Br)c(S(=O)(=O)Nc2ccc(Cl)c(O[C@@H]3CCN(C)C3)c2)cc1OC
inactive: 1 nM 1.45% | 8.33 nM 1.7% | 100 nM -0.06% | 833.33 nM -0.33% | 10000 nM -0.58%

CCCCC/C=C\C/C=C\CCCCCCCC(=O)NCCCC(=O)O [GABA-linoleamide]
inactive: 1 nM 0.87% | 8.33 nM 4.17% | 100 nM 1.92% | 833.33 nM -0.22% | 10000 nM -0.15%

CNC(=N)NCCC[C@H](N)C(=O)O [targinine]
inactive: 1 nM -1.27% | 8.33 nM 4.65% | 100 nM 8.19% | 833.33 nM 0.16% | 10000 nM 3.97%

C=CC[C@@H]1/C=C(\C)C[C@H](C)C[C@H](OC)[C@H]2O[C@@](O)(C(=O)C(=O)N3CCCC[C@H]3C(=O)O[C@H](/C(C)=C/[C@@H]3CC[C@@H](O)[C@H](OC)C3)[C@H](C)[C@@H](O)CC1=O)[C@H](C)C[C@@H]2OC [tacrolimus]
inactive: 1 nM 0.97% | 8.33 nM 1.42% | 100 nM 2.56% | 833.33 nM 1.67% | 10000 nM 1.14%

C[C@H]1O[C@@H](n2cc(F)c(=O)[nH]c2=O)[C@H](O)[C@@H]1O [doxifluridine]
inactive: 1 nM -2.13% | 8.33 nM -1.63% | 100 nM 1.63% | 833.33 nM -0.27% | 10000 nM -0.71%

COc1cc(OC)nc(O[C@H](C(=O)O)C(OC)(c2ccccc2)c2ccccc2)n1 [darusentan]
inactive: 1 nM 0.26% | 8.33 nM -0.2% | 100 nM 0.62% | 833.33 nM -2.26% | 10000 nM -0.49%

C[C@@H](NC(=O)[C@@H](N)Cc1ccc(O)cc1)C(=O)NCC(=O)N(C)[C@@H](Cc1ccccc1)C(=O)N[C@H](CO)CC[S+](C)[O-] (stereo not given in full)
inactive: 1 nM -0.57% | 8.33 nM -1.1% | 100 nM -1.84% | 833.33 nM -0.24% | 10000 nM 0.65%

C/C=C(/C)C(=O)O[C@H]1[C@H](OC(C)=O)[C@@]2(CO)C(CC1(C)C)C1=CCC3[C@@]4(C)CCC(O[C@@H]5O[C@H](C(=O)O)[C@@H](O[C@@H]6O[C@H](CO)[C@@H](O)[C@H](O)[C@H]6O)[C@H](O)[C@H]5O[C@@H]5O[C@H](CO)[C@@H](O)[C@H](O)[C@H]5O)[C@](C)(CO)C4CC[C@@]3(C)[C@]1(C)C[C@H]2O.C/C=C(\C)C(=O)O[C@H]1[C@H](OC(C)=O)[C@@]2(CO)C(CC1(C)C)C1=CCC3[C@@]4(C)CCC(O[C@@H]5O[C@H](C(=O)O)[C@@H](O[C@@H]6O[C@H](CO)[C@@H](O)[C@H](O)[C@H]6O)[C@H](O)[C@H]5O[C@@H]5O[C@H](CO)[C@@H](O)[C@H](O)[C@H]5O)[C@](C)(CO)C4CC[C@@]3(C)[C@]1(C)C[C@H]2O (stereo not given in full) [escin]
inactive: 1 nM -2.05% | 8.33 nM -1.77% | 100 nM -0.38% | 833.33 nM -4.84% | 10000 nM -27.8%
